# Measured values published in PubChem BioAssay (Tox21).
# Records with an inconclusive call do not appear. Active and inactive are the calls of the source. Calls follow the shape of the dose curve; as a rule, active = well fitted cell-killing curve with a large enough effect in the repeat runs; inconclusive = weak or mixed curves, or effect the other way; inactive = no such curve, though single readings can be large or run the other way.
# Experiment: qHTS assay to identify small molecule antagonists of the vitamin D receptor (VDR) signaling pathway - cell viability counter screen (AID 743225); also: nearly all actives have a fitted effect of over 50% in size
# Details: VDR-bla HEK293T viability, CellTiter-Glo luminescence, 16 h; series mostly up to 61 µM; viability change, negative = cytotoxic: at the top concentration
# From the text: U.S. Tox21 Program National Center for Advancing Translational Sciences [NCATS] NIH Chemical Genomics Center [NCGC] U.S. Environmental Protection Agency [EPA] National Institutes of Environmental Health Sciences [NIEHS] National Toxicology Program [NTP] U.S. Food and Drug Administration [FDA] Tox21 Assay Overview: The vitamin D receptor (VDR), a member of nuclear hormone receptor superfamily, plays a critical role in calcium homeostasis and bone metabolism. It is also involved in cell differentiation and growth, and thrombogenicity. To identify the compounds that inhibit VDR signaling, the VDR-UAS-bla HEK 293T cell line (Invitrogen, Carlsbad, CA, USA) containing a beta-lactamase reporter gene under the control of an upstream activator sequence (UAS) was used to screen the Tox21 10K compound library. The cytotoxicity of the Tox21 compound library against the VDR-bla cell line was tested in parallel by measuring the cell viability using CellTiter-Glo assay (Promega, Madison, WI) in the same wells.
# Tox21 Assay Protocol Summary: VDR-bla cells were dispensed at 2,000 cells/5 uL of assay medium per well into black wall/clear-bottom 1536-well plates using a Multidrop Combi (Thermo Fisher Scientific, Waltham, MA) dispenser. After the assay plates were incubated at a 37C and 5% CO2 for 4 h, 23 nL of compounds dissolved in DMSO, positive controls or DMSO only was transferred to the assay plate by a Pintool station (Kalypsys, San Diego, CA), followed by addition of 1 uL of 1-alpha, 25-Dihydroxy Vitamin D3 (3 nM, final concentration in the wells) using a Bioraptr Flying Reagent Dispenser (FRD) workstation (Beckman Coulter, Indianapolis, IN). The plates were incubated at 37C and 5% CO2 for 16 h, and then 1 uL of LiveBLAzerTM B/G FRET substrate was added using a Bioraptr FRD. The plates were incubated at room temperature for 2 h and fluorescence intensity was measured by an Envision plate reader (PerkinElmer, Shelton, CT). For cell viability readout that measures cytotoxicity, 3 ul/well of CellTiter-Glo reagent was added into the assay plates using a Bioraptr FRD. After 30 min incubation at room temperature, the luminescence intensity in the plates was measured using a ViewLux plate reader (PerkinElmer).
# % is scaled to controls: 0 for no effect and ±100 for the full control effect.
row,Compound,"viability change, negative = cytotoxic"
1,CO[C@@]1(NC(=O)CSC[C@@H](N)C(=O)O)C(=O)N2C(C(=O)O)=C(CSc3nnnn3C)CS[C@@H]21,-22.9% (inactive)
2,CC12CCC(C(=O)C1=O)C2(C)C (stereo not given),-18.1% [at 78.8 µM] (inactive)
3,CC(C)(CCC(=O)O)C(=O)O,18.4% [at 78.8 µM] (inactive)
4,Cc1ccnc(NS(=O)(=O)c2ccc(N)cc2)n1,13.7% (inactive)
5,CC[N+](C)(CC)CCOC(=O)C1c2ccccc2Oc2ccccc21,-2.06% (inactive)
6,CCN1C=CN(C)C1C (stereo not given),-22.8% [at 78.8 µM] (inactive)
7,CCOC(=O)C(=O)CCCCCCl,6.28% (inactive)
8,CCCCOCCOC(=O)CCCCCCCCC(=O)OCCOCCCC,-6.86% (inactive)
9,CC(=O)c1ccc2ccccc2c1,-0.615% (inactive)
10,CC(=O)N[C@H]1[C@H]([C@H](O)[C@H](O)CO)OC(C(=O)O)=C[C@@H]1N=C(N)N,4.03% (inactive)
11,C=C(C)C(=O)OCC1CCCO1 (stereo not given),1.24% (inactive)
12,OCCCCCO,7.13% [at 78.8 µM] (inactive)
13,Cc1ccccc1N=C(N)N=C(N)N,6.81% (inactive)
14,C[N+]1(C)[C@@H]2CC(OC(=O)[C@H](CO)c3ccccc3)C[C@H]1[C@@H]1O[C@@H]12 (stereo not given in full),-0.871% (inactive)
15,COCCOC[C@H](CC1(C(=O)NC2CCC(C(=O)O)CC2)CCCC1)C(=O)Oc1ccc2c(c1)CCC2 (stereo not given in full),-5.14% (inactive)
16,Cc1cc(C)c(N=Nc2c(O)c(S(=O)(=O)O)cc3cc(S(=O)(=O)O)ccc23)cc1C,8.22% [at 6.95 µM] (inactive)
17,CCCCCCC#CC(=O)OC,4.75% (inactive)
18,O=C1c2ccccc2C(=O)c2cc(O)ccc21,1.22% (inactive)
19,CC1OC1C1CCC2(C)OC2C1 (stereo not given),-24.1% (inactive)
20,CC[C@H]1OC(=O)[C@H](C)[C@@H](O[C@H]2C[C@@](C)(OC)[C@@H](O)[C@H](C)O2)[C@H](C)[C@@H](O[C@@H]2O[C@H](C)C[C@H](N(C)C)[C@H]2O)[C@](C)(OC)C[C@@H](C)C(=O)[C@H](C)[C@@H](O)[C@]1(C)O,-26% [at 78.8 µM] (inactive)

row,Compound,"viability change, negative = cytotoxic"
1,CN1[C@@H]2CC[C@H]1CC(OC(=O)C(O)c1ccccc1)C2 (stereo not given in full),0.317% (inactive)
2,NC(=O)NC1N=C([O][Al])NC1=O (stereo not given),0.194% (inactive)
3,Cc1ccc(-c2ncc(Cl)cc2-c2ccc(S(C)(=O)=O)cc2)cn1,1.45% (inactive)
4,C=CN1CCCCCC1=O,9.12% (inactive)
5,Clc1cc(Cl)cc(Cl)c1,-0.38% (inactive)
6,CCCCCCCCN1CCCC1=O,1.16% (inactive)
7,C=C(C)C(=O)OCC(O)CO (stereo not given),20% (inactive)
8,C=CCOCC(O)CO (stereo not given),6.52% (inactive)
9,COc1ccnc(CS(=O)c2nc3cc(OC(F)F)ccc3[nH]2)c1OC (stereo not given),-26.2% [at 78.8 µM] (inactive)
10,CC(C)C[C@@H](N)C(=O)O,0.947% [at 28.5 µM] (inactive)
11,COc1cc(C(=O)NCc2ccc(OCCN(C)C)cc2)cc(OC)c1OC,0.952% (inactive)
12,[K+],2.56% (inactive)
13,COC(=O)Nc1ccc(Cl)c(Cl)c1,12.2% (inactive)
14,CCN1CCOCC1,21.3% (inactive)
15,CCCc1nn(C)c2c(=O)[nH]c(-c3cc(S(=O)(=O)N4CCN(C)CC4)ccc3OCC)nc12,0% (inactive)
16,CC[N+](CC)(CC(=O)Nc1c(C)cccc1C)Cc1ccccc1 (tested in a mixture with another compound),2.84% (inactive)
17,CN1CCC(=C2c3ccccc3CCc3cccnc32)CC1,-5.03% (inactive)
18,CCOC(=O)COc1cc(-n2ncc(C(F)(F)F)c(C)c2=O)c(F)cc1Cl,-9.08% (inactive)
19,O=C(O)CC(C(=O)O)S(=O)(=O)O (stereo not given),11.2% (inactive)
20,O=C(O)CCSCCC(=O)O,3.56% (inactive)
